{"source": "ChEMBL document CHEMBL4513216", "about": "“Probing the Open Global Health Chemical Diversity Library for Multistage-Active Starting Points for Next-Generation Antimalarials” (ACS Infect Dis, 2020)", "note": "Screen size: about 65,000 compounds; about 2,100 (3.2%) showed an effect of 50% or more. The median lay at about -52%. The full list was thinned out, with strong results kept by preference."}
{"system": "Plasmodium falciparum", "test": "Screen against P. falciparum Asexual Blood Stage (ABS), at 5uM", "assay_type": "functional, Dd2", "settings": "tested at 5 uM", "units": {"INHIBITION": "%"}}
{"smiles": "O=C(c1c[nH]cn1)N1CCC(F)(F)C2(CCN(c3cnccn3)C2)C1", "note": "(centres undefined)", "INHIBITION": -94.9}
{"smiles": "Cc1c(C)n(Cc2ccncc2)c2nc3c(c(N)c12)CCCCCC3", "INHIBITION": 28.3}
{"smiles": "CC(=O)N1[C@H](CN(C)C)C[C@@H]2CN(C(=O)c3ccno3)CC[C@@H]21", "INHIBITION": 22.2}
{"smiles": "CCC[C@@H]1CN(C(=O)c2ccccc2-c2ccccc2)C[C@H]1N(C)C", "INHIBITION": 22.2}
{"smiles": "CC(C)(NCc1cccc(C(N)=O)c1)c1ccc2c(c1)OCO2", "INHIBITION": 19.8}
{"smiles": "COc1cc(CNCc2ccc(NC(=O)NC(C)C)cc2)cc(OC)c1", "INHIBITION": -65.3}
{"smiles": "O=C(C1CCCC1)N1C[C@@H](c2ccsc2)[C@@H]2CN(C3CCCC3)CC[C@@H]21", "INHIBITION": 54.7}
{"smiles": "Cn1ccc(C(=O)NC2CCC23CCN(Cc2ccc(F)cc2)CC3)c1", "note": "(centres undefined)", "INHIBITION": 39.9}
{"smiles": "COc1ccc(C(=O)Nc2c(C(=O)N(C)C)nn(C)c2C)cc1", "INHIBITION": -64.8}
{"smiles": "CCn1c(CN(C)Cc2csc(C)n2)nc2cc(F)ccc21", "INHIBITION": 61}
{"smiles": "OC1CCN(c2ccnc(NCCN3CCc4ccccc4C3)n2)C1", "note": "(centres undefined)", "INHIBITION": -46.6}
{"smiles": "CN(C)S(=O)(=O)N1CC[C@]2(O)CCN(CCc3cccc(F)c3)C[C@@H]2C1", "INHIBITION": 53.4}
{"smiles": "Cn1cc(CNCCc2nccs2)c(-c2cccnc2)n1", "INHIBITION": 1.56}
{"smiles": "Cc1cc(CC(C)Nc2ncc(C)c(N(C)C)n2)[nH]n1", "note": "(centres undefined)", "INHIBITION": -13.9}
{"smiles": "CCc1ccc(CN(C/C=C/c2ccccc2)CCOC)nc1", "INHIBITION": 54.8}
{"smiles": "CCOc1nnc(CN2CCN(CCOC)C(C)C2)s1", "note": "(centres undefined)", "INHIBITION": 1.7}
{"smiles": "CCN(CC)C(=O)C1CCN(c2ccc(Cl)cc2C#N)CC1", "INHIBITION": -147}
{"smiles": "CN1CCC(c2cccc(Cc3ccccc3)n2)CC1", "INHIBITION": 3.76}
{"smiles": "Cc1ccc(C(=O)NCCCNc2ccc(C(F)(F)F)cn2)cc1", "INHIBITION": 35.4}
{"smiles": "N#Cc1cn(C2CC2)c(=O)n(CC(O)c2ccccc2C(F)(F)F)c1=O", "note": "(centres undefined)", "INHIBITION": 51}
{"smiles": "COc1ccc(-c2cnc(N(C)C)nc2C2CNCCO2)cc1", "note": "(centres undefined)", "INHIBITION": 28.8}
{"smiles": "CN(C)CCN(Cc1ccc(Cl)cc1)C(=O)c1ccn(C)c(=O)c1", "INHIBITION": -73.6}
{"smiles": "c1ccc(SCCN2CCCC(Cn3ccnc3)C2)cc1", "note": "(centres undefined)", "INHIBITION": -1.54}
{"smiles": "O=C(c1cc(=O)n(-c2ccccc2)[nH]1)N1CCCC(c2ccn[nH]2)C1", "note": "(centres undefined)", "INHIBITION": -22.8}
{"smiles": "Cc1nc(C)c(CNC(=O)N2CCN(c3ccc(Cl)cn3)CC2)s1", "INHIBITION": -49.6}
{"smiles": "N#CCCN(CCN1CCOCC1)Cc1ccc(F)c(Br)c1", "INHIBITION": 52.6}
{"smiles": "CC(O)CN1CCC(CNCc2cccc(C(=O)N(C)C)c2)CC1", "note": "(centres undefined)", "INHIBITION": -81.9}
{"smiles": "CC(C)(C(=O)NCC1CCN(Cc2ncc[nH]2)C1)c1ccccc1", "note": "(centres undefined)", "INHIBITION": -15.4}
{"smiles": "CCCNCc1cn(Cc2ccccc2)nc1-c1cccnc1", "INHIBITION": 60}
{"smiles": "CC1(C)CN(CCC(=O)NCc2cccc(Cl)c2)CC[C@]1(C)O", "INHIBITION": 53.1}
{"smiles": "CC(C)c1[nH]c2ncccc2c1CN1CCC(O)CC1", "INHIBITION": -59.2}
{"smiles": "Cn1ccnc1C(NCc1ccccc1)c1ccc(F)cc1", "note": "(centres undefined)", "INHIBITION": -60.5}
{"smiles": "CC(=O)N1[C@H](CN(C)C)C[C@@H]2CN(C(=O)c3ccsc3)CC[C@@H]21", "INHIBITION": -108}
{"smiles": "Cc1cc(=O)n2nc(-c3cccs3)nc2n1CC(=O)NC(C)C", "INHIBITION": -10.8}
{"smiles": "CC(OCC1CC1)C(=O)Nc1ncccc1I", "note": "(centres undefined)", "INHIBITION": -86.5}
{"smiles": "COCCN1CCCC12CCN(Cc1cncn1C)CC2", "INHIBITION": -12.2}
{"smiles": "COc1ccc(CN(C)CC(O)COCc2ccccc2Cl)c(OC)c1", "note": "(centres undefined)", "INHIBITION": -5.65}
{"smiles": "O=C(N1CCCC1)N1CCC[C@]2(C[C@@H](OCc3ccncc3)CO2)C1", "INHIBITION": -71.6}
{"smiles": "Cc1nn(CC(F)F)c2c1c(C(F)F)cc(=O)n2CC(=O)O", "INHIBITION": -111.45}
{"smiles": "CC(C)CN1CCC(NC(=O)c2ccc(F)cc2F)CC1", "INHIBITION": -150}
{"smiles": "COc1cc(CNCCc2cc(F)cc3c2OCOC3)cc(OC)c1", "INHIBITION": 31.1}
{"smiles": "CCN1CCC2(CC1)CN(C(=O)c1cccnc1)c1ccc(Cl)cc12", "INHIBITION": 13.4}
{"smiles": "NC(=O)CN1CCC(c2cncc(-c3cccc(Cl)c3)n2)CC1", "INHIBITION": 67.6}
{"smiles": "CC(O)CCN(C)S(=O)(=O)Cc1ccc(Br)cc1", "note": "(centres undefined)", "INHIBITION": -23.8}
{"smiles": "Cc1ccc(CNCC2CCCN2c2cccnn2)s1", "note": "(centres undefined)", "INHIBITION": 46.6}
{"smiles": "Cc1oc(-c2ccsc2)nc1CN1CCCC(c2ccnn2C)C1", "note": "(centres undefined)", "INHIBITION": -72.5}
{"smiles": "Cc1cnn(C2CCCN(C(=O)c3cccc(Cn4ccnc4)c3)C2)c1", "note": "(centres undefined)", "INHIBITION": -112}
{"smiles": "O=S(=O)(NCc1ccccc1)N(Cc1ccccn1)CC1CCCO1", "note": "(centres undefined)", "INHIBITION": -181}
{"smiles": "Cc1nc(N(C)CCN(C)C)c2cnn(C)c2n1", "INHIBITION": -71.9}
{"smiles": "COc1ccc(CN2CCCC2c2cccc(F)c2)c(OC)c1OC", "note": "(centres undefined)", "INHIBITION": 60.2}
{"smiles": "COc1ccc([C@@H]2CN(Cc3cccnc3N)C[C@H]2N(C)C)cc1", "INHIBITION": 53.9}
{"smiles": "CNc1cc(N2CCCC2CNCc2ccco2)ncn1", "note": "(centres undefined)", "INHIBITION": -103}
{"smiles": "c1ccc(N2CCOC3(CCCN(c4ncccn4)C3)C2)nc1", "note": "(centres undefined)", "INHIBITION": -101}
{"smiles": "Cc1ccoc1C(=O)N1CCCC(c2cc(C(F)(F)F)[nH]n2)C1", "note": "(centres undefined)", "INHIBITION": -127}
